TDP1 cell noCPT = qHTS for Inhibitors of human tyrosyl-DNA phosphodiesterase 1 (TDP1): qHTS in cells in absence of CPT | Potency, µM (titrated, usually from 46.2 µM), hits mostly inhibitors | 420,000 tested, 15% active | DT40 Tdp1-/- hTDP1 cells, no CPT, ATP luminescence, 48 h; also: nearly all actives have a fitted effect of over 55% in size
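Growth of hTDP1-complemented DT40 Tdp1-knockout cells is measured by ATP luminescence after at least 48 hr compound exposure at 37 °C, with DMSO substituting for the 20 nM CPT used in the parallel screen.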
TGFb SMAD3 inh = blocks TGF-b signaling | AID 588855 | Potency, µM (series often up to 46.1 µM), most hits filed as inhibitors | 410,000 tested, 1.2% active | HepG2 CAGA-GFP TGF-b/SMAD3 reporter, GFP fluorescence, 18 h; TGF-beta stimulated, 500 pg/mL final; also: nearly all actives have a fitted effect of over 65% in size
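Smad-responsive CAGA-GFP expression was quantified in HEPG2 cells exposed to compounds and 500 pg/mL final TGF-beta for 18 h at 37 degrees C; unstimulated wells defined full inhibition.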
TDP1 cell CPT = growth inhibition of DT40 Tdp1-/-;hTDP1 cells with camptothecin (screen for TDP1 inhibitors); Potency, µM (titrated, usually from 46.2 µM), hits mostly inhibitors; 420,000 tested, 12% active; AID 686979; chicken DT40 Tdp1-/-;hTDP1 cells + 20 nM CPT, ATP luminescence, 48 h; also: nearly all actives have a fitted effect of over 55% in size
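Cell growth measured by CellTiter-Glo luminescence after a minimum 48 h, 37 C compound exposure with 20 nM CPT in Tdp1-knockout DT40 cells stably expressing hTDP1, seeded 400/well; qHTS titration format.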
TDP1 block = blocks human tyrosyl-DNA phosphodiesterase 1. recombinant TDP1, AlphaScreen DNA substrate cleavage. Potency, µM (highest dose often 130 µM), actives largely listed as inhibitors. 350,000 tested, 0.28% active. AID 485290; also: nearly all actives have a fitted effect of over 40% in size
Target sequence (Q9NUW8 whole entry, looked up): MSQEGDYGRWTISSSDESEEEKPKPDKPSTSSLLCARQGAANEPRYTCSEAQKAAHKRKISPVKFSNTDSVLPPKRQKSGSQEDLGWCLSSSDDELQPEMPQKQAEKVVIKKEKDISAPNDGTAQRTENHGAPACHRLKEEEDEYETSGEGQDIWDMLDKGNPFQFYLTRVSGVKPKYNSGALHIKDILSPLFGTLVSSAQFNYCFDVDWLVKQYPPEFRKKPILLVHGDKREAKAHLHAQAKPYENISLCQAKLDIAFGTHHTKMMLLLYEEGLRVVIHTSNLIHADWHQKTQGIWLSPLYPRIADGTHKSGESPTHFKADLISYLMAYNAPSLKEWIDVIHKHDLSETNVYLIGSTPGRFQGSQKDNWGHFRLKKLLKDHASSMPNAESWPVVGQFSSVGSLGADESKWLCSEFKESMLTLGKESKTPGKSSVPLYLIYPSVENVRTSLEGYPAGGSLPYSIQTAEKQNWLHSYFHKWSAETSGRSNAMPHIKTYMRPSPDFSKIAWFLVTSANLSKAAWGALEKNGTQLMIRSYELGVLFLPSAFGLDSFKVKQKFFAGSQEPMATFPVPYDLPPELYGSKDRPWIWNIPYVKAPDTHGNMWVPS
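Signal: AlphaScreen proximity between streptavidin donor and anti-FITC acceptor beads on intact substrate. Reaction: Tdp1 1 nM, substrate 15 nM final, 5 min RT after 15 min compound preincubation.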
IL1B secr inh = blocks inflammasome-driven IL-1 beta release; THP-1 LPS/ATP IL-1B secretion, AlphaLISA, 16 h; active compounds read low; AID 743279; activity change, % at 57.5 µM; 360,000 tested, 4.7% active; in the data active = activity change below about -50%; inconclusive = mostly about -30% to -49%
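THP-1 cells pretreated 1 hr with compounds (up to 57.5 uM final), then stimulated with LPS (250 ng/mL final) plus ATP (1.25 mM final); secreted IL-1B measured by AlphaLISA after 16 hr, decreased signal indicating inhibition.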
HepG2 viability = HepG2 cytotoxicity, counter-screen for TGF-b inhibitors; AID 588856; HepG2 CAGA-GFP viability, ATP luminescence, 18 h; 410,000 tested, 0.76% active; Potency, µM (top dose mostly 46.1 µM), hits mostly cytotoxic
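CellTiter-Glo luminescence gave cytotoxicity after 18 hours at 37 degrees C. The cells were HepG2 CAGA-GFP in 1% FBS DMEM, stimulated with 500 pg/mL TGF-beta after compound addition. %Activity was normalised to no-cell wells (complete cell-killing) and DMSO (no toxicity), and curves were fitted and classified.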
Numbers stand for hits; n = inactive; u = inconclusive; x = not tested or not shown; ! = not active in a repeat; [ ] = another dose, or the depositor's remark. This is a sample that favours compounds with a hit; in the whole collection about 19% have one here. Unless noted, calls follow the shape of the dose curve; as a rule, active = well fitted curve in the direction sought with a large enough effect; inconclusive = small, poorly fitted or top-dose-only effect, or another doubt; inactive = no such curve, though single readings can be large; an effect the other way counts as inactive or inconclusive.

SMILES | TDP1 cell noCPT | TGFb SMAD3 inh | TDP1 cell CPT | TDP1 block | IL1B secr inh | HepG2 viability
CC1CCC(C(C)C)C(OC(=O)c2ccccc2N)C1 (stereo not drawn) | u | x | u | n | x | x
CCOC(=O)C(O)(c1ccc(NC(=O)Oc2ccccc2)cc1)C(F)(F)F (stereo not drawn) | u | n | n | n | n | n
CCC(C)=O | x | x | x | n | x | x
COc1ccc(-n2nc(C(=O)NCC(=O)N3CCC4(CC3)OCCO4)c3ccccc3c2=O)cc1Cl | u | n | n | n | n | n
CN1C(=O)c2ccccc2Sc2ccc(NC(=O)NCc3ccc(Cl)cc3)cc21 | 16µM | n | 23µM | n | x | n
C[C@]12CCC3C(CCC4=C(Cl)C(=O)CC[C@@]43C)C1CCC2O (stereo partly drawn) | x | x | x | n | x | x
CN1CC=C(c2c[nH]c3ccccc23)CC1 | n | u | n | n | n | n
CC1CCN2c3nc4ccccn4c(=O)c3CC3(C(=O)N(C)C(=O)N(C)C3=O)C2C1 (stereo not drawn) | n | n | n | n | n | n
Cc1cccc(N2CCN(C(=O)c3ccc(CNc4c(N5CCC(C)CC5)c(=O)c4=O)cc3)CC2)c1C | 16.4µM | n | u | n | n | n
C[n+]1c(-c2ccccc2)sc2ccccc21 | 1µM | n | 1.3µM | x | n | n
CN(CCc1ccccc1)Cc1c[nH]c2ccccc12 | 1.46µM | 14.1µM | 0.82µM | x | -67.2 | 11.2µM
CN(c1ccccc1)P(=O)(N1CC1)N1CC1 | 4.1µM | u | 2.6µM | x | n | n
CN1C(=O)COc2c(C(=O)N[C@@H]3CN4CCC3CC4)cc(Cl)cc21 | n | x | n | n | x | x
COc1ccc(NC(=O)C2Cc3c(-c4cccc(C(C)=O)c4)ccnc3O2)cc1OC (stereo not drawn) | 4.11µM | n | 3.26µM | x | n | n
C[C@@H]1CN([C@@H](C)CO)C(=O)CCCn2nncc2CO[C@@H]1CN(C)C(=O)Oc1cccc2ccccc12 | 0.58µM | n | 0.52µM | x | n | n
c1ccc(C[n+]2ccccc2)cc1 | 16.4µM | n | u | n | n | n
COC(=O)C1=C(c2ccc(F)cc2OCc2ccccc2)C[C@@H]2CC[C@H]1N2C(=O)NC(C)C | 20.6µM | n | u | n | n | n
O=C1/C(=C/c2ccc(N(CCCl)CCCl)cc2)Cc2ccccc21 | 7.94µM | n | 4.47µM | x | x | n
COC(=O)C1=C(c2cccc(C#N)c2)C[C@@H]2CC[C@H]1N2C(=O)NC1Cc2ccccc2C1 | n | n | n | n | n | n
CCN(CC(=O)Nc1ccc(C#N)c(Cl)c1)CC(=O)NC(C)(C)C | 23µM | u | u | n | n | n
CO/C=C(/C(=O)OC)c1ccccc1Oc1cc(Oc2ccccc2C#N)ncn1 | 0.217µM | x | 0.243µM | x | x | x
N#CC1=C(N)Oc2c(c(=O)sc3ccccc23)C1c1cccnc1 (stereo not drawn) | 8.2µM | n | 8.2µM | n | n | n
COC(=O)C1=CN(c2ccc(C(C)(C)C)cc2)C(N)=C(C#N)C1c1cccc([N+](=O)[O-])c1 (stereo not drawn) | 23µM | x | u | x | n | x
CN1CCCCC1Cn1cc(C(=O)c2cc([N+](=O)[O-])ccc2I)c2ccccc21 (stereo not drawn) | x | x | x | n | x | x
C[C@H]1CCC/C=C/C2C[C@H](O)C[C@H]2[C@H](O)/C=C/C(=O)O1 (stereo partly drawn) | 0.35µM | x | 0.25µM | n | x | x
SMILES | TDP1 cell noCPT | TGFb SMAD3 inh | TDP1 cell CPT | TDP1 block | IL1B secr inh | HepG2 viability
COC(=O)C1=C(c2ccc(F)cc2OCc2ccccc2)C[C@@H]2CC[C@H]1N2C(=O)N1CCCC1 | 5.8µM | n | 6.51µM | n | n | n
CC1CC(=O)O1 (stereo not drawn) | x | x | x | n | x | x
CN[C@@H]1C[C@@H](c2ccc(Cl)c(Cl)c2)c2ccccc21 | 12µM | x | 24µM | n | x | x
COCCN(Cc1ccccc1)P(=O)(O)c1ccccc1OCC(=O)O | n | n | n | n | n | n
[N-]=[N+]=CC(=O)OCC(N)C(=O)O (stereo not drawn) | x | x | x | n | x | x
O=[N+]([O-])c1ccccc1 | n | x | n | n | x | x
Cc1c(NC(NC(=O)CF)C(Cl)(Cl)Cl)c(=O)n(-c2ccccc2)n1C (stereo not drawn) | n | n | n | n | n | n
Cc1ccccc1-n1c(/C=C/c2ccccc2F)nc2ccccc2c1=O | 8.2µM | x | 20.6µM | n[12.3 µM] | x | n
CCCC(Cn1cncn1)c1ccc(Cl)cc1Cl (stereo not drawn) | x | x | x | n | x | x
Cc1[nH]n(-c2ccccc2)c(=O)c1C(c1cccc([N+](=O)[O-])c1O)c1c(C)[nH]n(-c2ccccc2)c1=O | u | u | n | n | n | n
COc1ccc(/C=C/C=C2C(=O)NC(=S)NC2=O)cc1 | 3.26µM | n | 3.26µM | x | u | n
CC(C)=O | u | x | u | n | x | x
CC(=NNC(=S)N1CC2CCC(CC2)C1)c1nccs1 | 0.0259µM | u | 0.0206µM | x | -100.2 | n
N#Cc1cc2c(nc1SCC(=O)Nc1ccc(Cl)cc1)C1CCN2CC1 | u | n | u | n | n | n
c1ccc2c(c1)sc1ccccc12 | n | x | u | n | x | x
CC(=O)O[C@@]12CO[C@@H]1C[C@H](O)[C@@]1(C)C(=O)[C@H](O)C3=C(C)[C@@H](O)C[C@@](O)([C@@H](OC(=O)c4ccccc4)C12)C3(C)C (stereo partly drawn) | 9.2µM | n | 9.2µM | x | n | n
CSCC[C@H](NC(=O)[C@H](Cc1ccccc1)NC(=O)CNC(=O)CNC(=O)[C@@H](N)Cc1ccc(O)cc1)C(=O)O | n[4.12 µM] | x | n[4.12 µM] | n | x | x
COC(=O)c1ccccc1C(=O)c1ccc(OCCN2CCCCC2)cc1 | n | x | u | n | x | x
CCOc1cc2c(cc1OCC)-n1cccc1C(c1cccc(F)c1)NC2 (stereo not drawn) | u | n | 21µM | x | u | n
Cc1ccc(-c2n[nH]c(=S)n2-c2ccccc2)cc1 | u | n | 14µM! | n | n | n
Nc1c(C(=O)NCc2ccco2)c2nc3ccccc3nc2n1Cc1ccc(F)cc1 | u | u | 15µM | n | u | n
O=C1NC(=O)c2c1c1c3ccccc3[nH]c1c1[nH]c3ccccc3c21 | x | x | x | n | x | x

Screening data: PubChem BioAssay, National Center for Advancing Translational Sciences (NCATS)
